Compounds without any hit were thinned out: in the full panel of roughly 83,000, 20% have a hit.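 Method: cells in 96-well plates; compound added at one concentration; 48 h incubation; percent growth measured; values under 10 scored active.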 Unmarked numbers belong to inactive results. Calls of active or inactive are those of the source.
Tests used:
Test in all cases: NCI-60 one-dose screen, 48 h (100 = growth as untreated, 0 = no growth, -100 = all killed)
Settings in all cases: 10 µM unless noted
NCI-H23 lung = test system: NCI-H23 lung
NCI-H226 lung = test system: NCI-H226 lung
NCI-H322M lung = test system: NCI-H322M lung
HOP-62 NSCLC = test system: HOP-62 NSCLC
NCI-H460 lung = test system: NCI-H460 lung
HOP-92 NSCLC = test system: HOP-92 NSCLC
NCI-H522 lung = test system: NCI-H522 lung
A549/ATCC NSCLC = test system: A549/ATCC NSCLC
786-0 renal = test system: 786-0 renal
COLO 205 colon = test system: COLO 205 colon
DU-145 prostate = test system: DU-145 prostate
K-562 leukemia = test system: K-562 leukemia
MALME-3M melanoma = test system: MALME-3M melanoma
MDA-MB-231 breast = test system: MDA-MB-231 breast
RXF 393 renal = test system: RXF 393 renal
SF-268 CNS = test system: SF-268 CNS
SF-295 CNS = test system: SF-295 CNS
SF-539 CNS = test system: SF-539 CNS
UACC-257 melanoma = test system: UACC-257 melanoma
M14 melanoma = test system: M14 melanoma

SMILES	growth (NCI-H23 lung)	growth (NCI-H226 lung)	growth (NCI-H322M lung)	growth (HOP-62 NSCLC)	growth (NCI-H460 lung)	growth (HOP-92 NSCLC)	growth (NCI-H522 lung)	growth (A549/ATCC NSCLC)	growth (786-0 renal)	growth (COLO 205 colon)	growth (DU-145 prostate)	growth (K-562 leukemia)	growth (MALME-3M melanoma)	growth (MDA-MB-231 breast)	growth (RXF 393 renal)	growth (SF-268 CNS)	growth (SF-295 CNS)	growth (SF-539 CNS)	growth (UACC-257 melanoma)	growth (M14 melanoma)
CSc1nc(O)c(-c2ccccc2)c(=O)[nH]1	103%	99.1%	101%	105%	104%	101%	94.2%	100%	101%	103%	107%	98%	101%	98.5%	116%	103%	101%	100%	101%	101%
c1ccc(-c2nn(-c3ccccc3)[n+](-c3ccccc3-c3ccccc3)n2)cc1	5.14% (active)	28.1%	40.6%	32.6%	5.11% (active)	-24.4% (active)	-7.02% (active)	17.3%	30.8%	-34.5% (active)	22.8%	5.29% (active)	-31.7% (active)	35.5%	10.1%	22%	3.4% (active)	22.9%	9.82% (active)	23.2%
Fc1ccc(-n2cc(COc3ncnc4sc5c(c34)CCCC5)nn2)cc1Cl	96.8%	94.4%	100%	96.3%	102%	109%	84%	98.4%	98.1%	109%	105%	95.5%	92.1%	95.8%	103%	95.8%	105%	98.8%	102%	94.2%
C=C1C(=O)O[C@H]2[C@H]1CC/C(COC(=O)/C=C/c1c[nH]c3ccccc13)=C\CC[C@@]1(C)O[C@@H]21	-53% (active)	-71.4% (active)	-48.2% (active)	-73.5% (active)	-70.8% (active)	-91.4% (active)	-63.1% (active)	-78.7% (active)	-90.4% (active)	-68.8% (active)	-73.5% (active)	-3.41% (active)	-83.5% (active)	-78.4% (active)	-94.3% (active)	-72.8% (active)	21.8%	-95.5% (active)	-90.4% (active)	-76.9% (active)
CCNC(=S)NNC(=O)c1cc2ccc1CCc1ccc(cc1)CC2	97.7%	106%	95.1%	101%	103%	97.2%	92.7%	101%	106%	107%	103%	100%	101%	100%	109%	95.4%	93.2%	101%	109%	95%
COc1cccc(C(Cc2ccccc2)Nc2ccccc2)c1OC (stereo not given)	92.1%	91.3%	101%	92.6%	101%	77.5%	65.6%	81.4%	95.5%	105%	109%	90.4%	98.9%	97.4%	109%	101%	99.6%	104%	91%	97.2%
O=C(Nc1nc(-c2ccccc2Cl)cs1)c1cc(-c2ccccc2)nc2ccc(Cl)cc12	51.3%	74.3%	93.8%	84.6%	102%	42.8%	78.6%	99.7%	89.4%	87.6%	77.8%	25.2%	63.9%	46.8%	87.2%	44.7%	81.1%	-7.04% (active)	84.6%	4.1% (active)
CCCCOc1ccc(/C=N/Nc2cc(C)nc3ccc(Cl)cc23)cc1	60%	88.9%	51.6%	27.1%	-62.8% (active)	68.7%	-25.4% (active)	10.1%	-80.9% (active)	-66.6% (active)	3.96% (active)	-21.7% (active)	-77% (active)	-49.5% (active)	-84.2% (active)	64.9%	-83.6% (active)	-80.5% (active)	84.1%	-25.2% (active)
